# Compound activity from PubChem.
# The list is not random: actives were taken first. Their share in the collection is about 5.9%.
# rCAG RNA binder: r(CAG) repeat RNA binding; TO-PRO-1 dye displacement fluorescence; inhibition, % at 3 µM; 370,000 compounds, 1.3% hits; AID 651821;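 active = inhibition above the plate cutoff, the mean of all test compounds on that plate plus 3 SD, cut at about 35% in these data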;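 note: 0% = DMSO alone and 100% = 100 µM mitoxantrone as full dye displacement; higher means more dye released from RNA so lower well fluorescence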
# Rtt109 HAT inh: blocks Candida albicans Rtt109/Vps75 acetyltransferase activity; Q5AAJ8; purified Rtt109/Vps75, ThioGlo CoA-SH fluorescence, 4 h; inhibition, % at 34.9 µM; 330,000 compounds, 0.16% hits; AID 540336;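 active = inhibition of at least 50% in every replicate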
# Target sequence (Q5AAJ8 whole entry, looked up): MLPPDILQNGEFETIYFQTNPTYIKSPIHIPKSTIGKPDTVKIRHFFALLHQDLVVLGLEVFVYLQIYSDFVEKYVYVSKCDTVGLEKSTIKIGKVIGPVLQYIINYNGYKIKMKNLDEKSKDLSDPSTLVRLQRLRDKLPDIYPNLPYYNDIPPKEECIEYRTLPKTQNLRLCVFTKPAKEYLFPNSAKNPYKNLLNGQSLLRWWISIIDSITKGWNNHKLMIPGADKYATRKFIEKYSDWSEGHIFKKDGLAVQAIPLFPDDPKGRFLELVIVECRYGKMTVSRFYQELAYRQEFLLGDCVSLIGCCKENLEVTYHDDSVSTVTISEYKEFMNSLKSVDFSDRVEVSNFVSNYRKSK
# PRMT1 inh: inhibitors of human PRMT1 | Q99873 | recombinant PRMT1, activity-based probe fluorescence polarization | inhibition, % at 2.79 µM | 370,000 compounds, 1.3% hits;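 active = inhibition above about 21% made by adding two undisclosed values, limit read from the data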
# ALR inh: human ALR oxidase inhibition via reduced H2O2 | P55789 | purified ALR, DTT oxidation, H2O2 HRP-luminol luminescence | inhibition, % (concentration not given with the values) | 290,000 compounds, 3.8% hits | AID 485317;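 active = mean replicate inhibition above about 79%, with every replicate also reaching it, limit read from the data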
# ABHD5-PLIN5 inh: inhibitors of human ABHD5-perilipin-5 interaction; AID 602281; 360,000 compounds, 0.78% hits; Split G. princeps luciferase complementation, luminescence, 4 h; inhibition, % at 4 µM; Q00G26+Q8WTS1;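 active = inhibition above the mean inhibition across every tested compound plus 3 SD, cut at about 22% in these data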;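 note: 0% = DMSO only wells and the 100% control is not disclosed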
# LANA-H2A inh: blocks KSHV LANA binding to histone H2A/H2B | Q9QR71 | cell-free LANA-H2A/H2B peptide, fluorescence polarization | inhibition, % (concentration not given with the values) | 320,000 compounds, 0.6% hits; in the data active = inhibition mostly above about 10%, no sharp cut-off; inactive = mostly below about 6.7%
# The depositor's hits bear a star; ? = inconclusive; / = no result given; ! = a repeat was not active.
SMILES,rCAG RNA binder,Rtt109 HAT inh,PRMT1 inh,ALR inh,ABHD5-PLIN5 inh,LANA-H2A inh
O=C(O)C1Nc2c(O)cccc2C2C=CCC12 (stereo not given),82.5*,-3.7,19.1,12.4,17.1,17.2
Cc1ccc(NC(=O)CSc2nccn2Cc2ccccc2)cc1C,3.1,4.9,2.2,98.3*,-3.2,4.2
O=C(O)c1cc(O)ccc1NC(=O)C(c1ccccc1)c1ccccc1,13.7,-8.5,-1.7,95.4*,5.6,0.0
CCOC(=O)C1=C(C)C/C(=N\NC(=O)c2ccccc2O)CC1,3.4,-1.6,0.6,2.4,-0.8,17.4*
Cc1ccc(-c2ccc(CCC(=O)O)n2-c2cccc(C(=O)O)c2)cc1,15.3,7.9,8.5,32.3,13.5,1.1
Cc1ccc(-n2c(-c3nn(C)c(C)c3Cl)n[nH]c2=S)cc1,7.7,8.2,2.0,86.3*,-6.2,-1.4
COc1cccc(C(=O)N2CCN=C2SCc2cccnc2)c1OC,0.8,-15.6,7.7,99.8*,-17.6,4.4
COc1ccc(N2CCN(C(=O)CCS(=O)(=O)c3ccc(OC)cc3)CC2)cc1,-6.1,13.1,-0.3,79.5*,1.9,-2.7
O=C(COC(=O)COc1ccccc1)NC12CC3CC(CC(C3)C1)C2,-2.5,1.4,-0.6,-0.7,4.4,-2.9
O=C1CC(c2ccccc2)Oc2ccc(Cl)cc21 (stereo not given),1.0,-3.3,0.8,/,5.4,/
CCOC(=O)c1c(NC(=O)CCC(=O)O)sc2c1CCCCC2,21.2,-2.4,2.7,1.7,5.9,-1.2
N#C/C(=C/c1ccc(N2CCCCCC2)o1)c1cccc(F)c1,19.8,1.6,18.0,1.4,59.4*,-3.2
Cc1c(C(=O)O)nnn1-c1ccccc1,2.1,-3.7,2.4,4.7,2.4,-4.1
Cc1ccc(-c2c[nH]c(=S)n2-c2ccccc2F)cc1,-4.3,1.2,18.9,97.9*,-9.5,-1.4
CC1=C(C(=O)N(C(C)C)C(C)C)CC(CC(=O)NCc2ccco2)C(=O)N1Cc1ccc(C(C)(C)C)cc1 (stereo not given),0.0,/,2.8,/,2.6,/
COCCn1c(C)cc(/C=C2/SC(=O)N(C(C)C(=O)OC)C2=O)c1C (stereo not given),-4.8,4.0,3.8,39.9,-1.2,-4.6
Cc1cccc(C)c1OCc1nnc(SCC(=O)Nc2ccccc2F)o1,-3.5,-3.3,-0.9,19.2,-2.9,-0.5
CCOc1ccc(CCNC(=O)COC(=O)c2nn(C)c(=O)c3ccccc23)cc1OCC,-6.2,6.0,0.5,4.7,2.5,12.2*
Cc1ccccc1S(=O)(=O)NC(=O)C1(C)CCN1C(=O)C1CCCCC1 (stereo not given),4.7,/,-1.7,/,-0.9,/
N#CCSCC(=O)Nc1ccc(Cl)cc1,-0.7,2.3,13.8,98.5*,-17.3,5.3
CCOc1cccc(/C=N/Nc2ccc(S(=O)(=O)N(CC)CC)cn2)c1O,10.6,-6.6,-5.1,/,-1.4,-1.9
COc1ccc(C(=O)Nc2ccccc2C(=O)Nc2ccc(C(=O)O)cc2)cc1,14.0,3.9,2.1,28.1,4.4,-3.6
O=C(CSc1nnc(-c2cccnc2)n1Cc1ccco1)c1ccc(Br)cc1,-2.7,2.5,4.2,95.8*,1.6,-2.8
Cc1ccc(Cn2ccsc2=NC(=O)COC(=O)c2ccc(NC(=O)CC#N)cc2)cc1,12.0,1.5,-0.4,52.1,-4.8,-1.1
Cc1cc2nc3c(=O)n(CCc4ccccc4)c(=O)[nH]c3nc2cc1N,-165.4,?,109.4*,-4.4,-26.4,15.9
COc1cc(/C=C2/SC(=S)N(CC(=O)NNC(=O)c3ccc(F)cc3)C2=O)cc(OC)c1OC,7.7,/,5.8,/,4.5,/
COc1ccc(C2CC(c3ccccc3C)n3nc(N)nc3N2)cc1 (stereo not given),4.2,3.3,-3.6,5.0,7.3,-6.1
Cc1nc2cc(NCc3nc4ccccc4n3Cc3ccccc3)ccc2n1C,-4.8,7.4,-1.1,44.9,22.3*,-4.3
CC1(C(=O)NCC2CC2)Cc2c(-c3cccc(C(F)(F)F)c3)ccnc2O1 (stereo not given),16.4,/,-6.0,/,-7.1,/
